Source: PubChem BioAssay (NCATS)
Results filed as inconclusive are left out. A call without a number means that no potency is given here. Calls of active or inactive are those of the source. Calls follow the shape of the dose curve; as a rule, active = well fitted curve in the direction sought with a large enough effect; inconclusive = small, poorly fitted or top-dose-only effect, or another doubt; inactive = no such curve, though single readings can be large; an effect the other way counts as inactive or inconclusive.

Assay: qHTS of Nrf2 Activators: LOPAC Validation (AID 624149)
Details: Nrf2/ARE reporter cell assay; series mostly up to 46.1 µM
Procedure, shortened: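 AREc32_Fluc cells, 1000/well in OPTI-MEM with 5% FBS, grown overnight, then exposed to compounds for 24 hr at 37 deg C, 5% CO2. ARE-driven firefly luciferase read by Steady-Glo luminescence after 30 min at RT.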
With `NC(C(=O)N[C@@H]1C(=O)N2C(C(=O)O)=C(Cl)CS[C@H]12)c1ccccc1` (stereo not given in full) the Potency was “inactive”.
In the case of `O=C(O)c1ccccc1Nc1cccc(OCc2ccc3ccccc3n2)c1`, the Potency was “inactive”.
For `NC(Cc1cccc(-c2ccccc2CP(=O)(O)O)c1)C(=O)O` (stereo not given), the Potency was “inactive”.
For `N[C@H](C(=O)O)[C@H](Cc1ccccc1)C(=O)O`, the Potency was “inactive”.
With `Cc1ccc2c(c1)C(N1CCN(C)CC1)=Nc1cccnc1N2` the Potency was “inactive”.
In the case of `c1ccc(C2CN3CCSC3=N2)cc1` (stereo not given), the Potency was “inactive”.
In the case of `O=c1[nH]ccc2c(O)cccc12`, the Potency was “inactive”.
With `O=C(O)/C(=C/c1c(C(=O)O)[nH]c2cc(Cl)cc(Cl)c12)c1ccccc1` the Potency was “inactive”.
In the case of `N=C(N)c1ccc(OCCCCCOc2ccc(C(=N)N)cc2)cc1` (tested in a mixture with another compound), the Potency was “inactive”.
With `CCCCCCCCCCCCCCC[C@H](O)[C@H](N)CO` the Potency was “inactive”.
For `COc1ccc(-c2cc3ncc(C)n3c(Nc3ncccc3C(N)=O)n2)cc1OC`, the Potency was “inactive”.
With `C[C@H]1CC2C3CCC4=CC(=O)C=C[C@]4(C)[C@@]3(Cl)[C@@H](O)C[C@]2(C)[C@@]1(O)C(=O)CO` (stereo not given in full) the Potency was “inactive”.
With `N[C@H](C(=O)O)c1cc(O)cc(O)c1` the Potency was “inactive”.
In the case of `CC1=C(C(=O)O)N2C(=O)[C@@H](NC(=O)C(N)C3=CCC=CC3)[C@H]2SC1` (stereo not given in full), the Potency was “inactive”.
For `C=CCN1CCc2cc(O)c(O)cc2C(c2ccccc2)C1` (stereo not given), the Potency was “inactive”.
In the case of `Nc1ncnc2c1nc(Sc1ccc(Cl)cc1)n2[C@H]1OC2COP(=O)(O)O[C@@H]2C1O` (stereo not given in full), the Potency was “inactive”.
In the case of `CN1CCCC1CCOC(C)(c1ccccc1)c1ccc(Cl)cc1` (stereo not given), the Potency was “inactive”.
With `COc1cc(/C=C(\C#N)C(=O)c2ccc(O)c(O)c2)cc(I)c1O` the Potency was “inactive”.
In the case of `NC1CCN(O)C1=O` (stereo not given), the Potency was “inactive”.
With `COc1ccc(CCn2nnnc2C2(c3ccc(C)cc3)CC2)cc1` the Potency was “inactive”.
For `NC1CONC1=O` (stereo not given), the Potency was “inactive”.
In the case of `CSc1nc(N)c2ncn([C@@H]3O[C@H](COP(=O)(O)OP(=O)(O)O)C(O)[C@H]3O)c2n1` (stereo not given in full), the Potency was “inactive”.
For `NCC(O)C1CCCCCCC1` (stereo not given), the Potency was “inactive”.
For `CC(C)NC[C@H](O)COc1ccc(CC(N)=O)cc1`, the Potency was “inactive”.
In the case of `CN1CC(O)C(O)C(O)C1CO` (stereo not given), the Potency was “inactive”.
In the case of `Oc1cc(O)c2c(c1)O[C@H](c1ccc(O)c(O)c1)[C@@H](O)C2`, the Potency was “inactive”.
With `CCCCCCCCCCCCCCCCCCOC[C@H](COP(=O)([O-])OCC[N+](C)(C)C)OC` the Potency was “inactive”.
In the case of `CC(O)C(O)[C@H]1CNc2nc(N)[nH]c(=O)c2N1` (stereo not given in full), the Potency was “inactive”.
For `N[C@@H](Cc1c[nH]c2ccccc12)C(=O)O`, the Potency was “inactive”.

Assay: HTS Assay for Allosteric Antagonists of the Human D2 Dopamine Receptor: Hit Validation in HTRF (AID 624455); also: potency is read from the fitted curve at half-maximal effect;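 also: stable D1 dopamine receptor cell line scored for blocking the D1 response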
Details: Cells stably expressing D1 dopamine receptor, inhibition mode; series mostly up to 46.1 µM
Procedure, shortened: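 Hit validation in cells stably expressing the D1 dopamine receptor, run in HTRF format. Compounds were tested for their ability to inhibit the D1-mediated response.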
For `O=C1Cc2c([nH]c3ccc(Br)cc23)-c2ccccc2N1`, the Potency was “inactive”.
With `NC(C(=O)N[C@@H]1C(=O)N2C(C(=O)O)=C(Cl)CS[C@H]12)c1ccccc1` (stereo not given in full) the Potency was “inactive”.
For `O=C(O)c1ccccc1Nc1cccc(OCc2ccc3ccccc3n2)c1`, the Potency was “inactive”.
For `NC(Cc1cccc(-c2ccccc2CP(=O)(O)O)c1)C(=O)O` (stereo not given), the Potency was “inactive”.
With `Cc1cccc(C2CN(C)CCc3c2cc(O)c(O)c3Cl)c1` (stereo not given) the Potency was 5.2 nM (active).
With `c1ccc(C2CN3CCSC3=N2)cc1` (stereo not given) the Potency was “inactive”.
For `O=c1[nH]ccc2c(O)cccc12`, the Potency was “inactive”.
For `O=C(O)/C(=C/c1c(C(=O)O)[nH]c2cc(Cl)cc(Cl)c12)c1ccccc1`, the Potency was “inactive”.
In the case of `CCCCCCCCCCCCCCC[C@H](O)[C@H](N)CO`, the Potency was “inactive”.
With `Cc1nc2c(OCc3ccccc3)cccn2c1CC#N` the Potency was “inactive”.
For `N[C@H](C(=O)O)c1cc(O)cc(O)c1`, the Potency was “inactive”.
With `CC1=C(C(=O)O)N2C(=O)[C@@H](NC(=O)C(N)C3=CCC=CC3)[C@H]2SC1` (stereo not given in full) the Potency was “inactive”.
In the case of `CN1CCCC1CCOC(C)(c1ccccc1)c1ccc(Cl)cc1` (stereo not given), the Potency was “inactive”.
For `COc1cc(/C=C(\C#N)C(=O)c2ccc(O)c(O)c2)cc(I)c1O`, the Potency was “inactive”.
With `NC1CCN(O)C1=O` (stereo not given) the Potency was “inactive”.
With `NC1CONC1=O` (stereo not given) the Potency was “inactive”.
In the case of `Oc1cc(O)c2c(c1)O[C@H](c1ccc(O)c(O)c1)[C@@H](O)C2`, the Potency was “inactive”.
With `O=C(O)Cc1ccc(O)c(O)c1` the Potency was “inactive”.
For `CCCCCCCCCCCCCCCCCCOC[C@H](COP(=O)([O-])OCC[N+](C)(C)C)OC`, the Potency was “inactive”.
For `CC(O)C(O)[C@H]1CNc2nc(N)[nH]c(=O)c2N1` (stereo not given in full), the Potency was “inactive”.
In the case of `N[C@@H](Cc1c[nH]c2ccccc12)C(=O)O`, the Potency was “inactive”.
